Compounds with a hit are over-represented: about 7.4% of the library has one in this group of screens.
NPC1 promoter act: activates the NPC1 promoter; Potency, µM (doses to about 9.22 µM), without a hit: at the top dose activation, usual class: activators; 320,000 compounds, 2.4% hits; AID 485313; Huh7 NPC1 promoter luciferase reporter, 24 h; note: % of control where 0% means no effect; nearly all actives have a fitted effect of over 60% in size
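Huh7 reporter cells (NPC1 promoter driving luciferase) are dosed with compound for 24 h at 37 °C, 5% CO2; luciferase detection reagent is then added and luminescence measured after 10 min at ambient temperature.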
SMN2 splice up: SMN2 splice variant enhancement. HEK293 SMN2-luciferase splicing reporter, luminescence, 30-36 h. Potency, µM (series often up to 46.1 µM), inactives show at the highest dose activity change, positive = activation, most hits filed as activators. 210,000 compounds, 2.8% hits. AID 1458; note: % of control where 0% means no effect; nearly all actives have a fitted effect of over 55% in size
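qHTS luciferase splicing reporter: luminescence rises when SMN2 exon 7 is included in transfected HEK293 cells. Compound exposure lasted 30-36 h at 37C, with 4.5 mM final sodium butyrate as control, followed by a ONE-Glo read.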
ELG1 genotoxic: genotoxicity induction in ELG1-luciferase HEK293T cells; Potency, µM (highest dose often 46 µM), without a hit: at the highest dose activity change, positive = activation, usual class: activators; AID 504466; HEK293T ELG1-luciferase reporter, luminescence, 16 h; 330,000 compounds, 1.3% hits; note: % of control where 0% means no effect; nearly all actives have a fitted effect of over 60% in size
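Quantitative HTS format in 1536-well plates. HEK293T ELG1-luciferase reporter cells receive test compound and are incubated 16 hr at 37 °C, 5% CO2; ONE-Glo added, 30 min room temperature, then luminescence read.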
FLuc counter: counter-screen for miR-21 project: firefly luciferase inhibitors or activators. AID 588342. 360,000 compounds, 6.9% hits. P08659. purified FLuc, Km substrates, luminescence inhibition. Potency, µM (top dose mostly 57.5 µM), without a hit: top-dose activity change, negative = inhibition, actives largely listed as inhibitors;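 note: plate controls were vehicle for no effect and reference inhibitor for full effect; nearly all actives have a fitted effect of over 55% in size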
Target sequence (P08659 whole entry, looked up): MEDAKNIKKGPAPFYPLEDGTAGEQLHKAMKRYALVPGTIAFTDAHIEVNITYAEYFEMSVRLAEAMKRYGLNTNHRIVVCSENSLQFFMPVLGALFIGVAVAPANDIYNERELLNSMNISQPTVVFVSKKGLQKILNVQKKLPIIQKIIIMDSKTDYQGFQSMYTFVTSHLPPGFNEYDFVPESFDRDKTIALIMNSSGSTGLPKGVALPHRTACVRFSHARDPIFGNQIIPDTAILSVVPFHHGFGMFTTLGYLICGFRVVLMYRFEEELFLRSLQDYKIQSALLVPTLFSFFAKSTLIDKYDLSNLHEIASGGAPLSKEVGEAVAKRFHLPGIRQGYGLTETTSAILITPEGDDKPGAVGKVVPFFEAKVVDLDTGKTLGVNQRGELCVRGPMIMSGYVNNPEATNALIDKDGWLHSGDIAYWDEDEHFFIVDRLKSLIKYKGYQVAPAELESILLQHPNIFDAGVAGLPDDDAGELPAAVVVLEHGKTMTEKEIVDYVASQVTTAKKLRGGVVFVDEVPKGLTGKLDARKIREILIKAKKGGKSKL
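Biochemical qHTS of compounds, final roughly 60 µM downward over six points, against 10 nM purified firefly luciferase using Km concentrations of substrates (10 uM D-luciferin, 10 uM ATP) in Tris acetate pH 7.5 buffer; luminescence output.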
Rab9 promoter act: activates the Rab9 promoter. Huh7 Rab9 promoter-luciferase reporter, luminescence, 24 h. Potency, µM (doses to about 9.22 µM), inactives show top-dose activation, negative = inhibition, actives largely listed as activators. 320,000 compounds, 2.8% hits; note: % of control where 0% means no effect; nearly all actives have a fitted effect of over 60% in size
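Cell-based reporter: Huh7 stable for Rab9 promoter-driven luciferase, plated in reduced-serum medium with 10% FBS at 1500 cells/well, compound-treated 24 h at 37 °C, luminescence read after 10 min reagent.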
* marks the source's active call; other numbers are inactive results; ? = inconclusive; . = no result shown; [ ] = dose if it differs, or a comment. Calls come from the whole dose curve; as a rule, active = well fitted curve in the direction sought with a large enough effect; inconclusive = small, poorly fitted or top-dose-only effect, or another doubt; inactive = no such curve, though single readings can be large; an effect the other way counts as inactive or inconclusive. Potency is the fitted concentration of half-maximal effect.

SMILES	NPC1 promoter act	SMN2 splice up	ELG1 genotoxic	FLuc counter	Rab9 promoter act
CCC(=O)Nc1ccc2c(c1)ncn2CCc1ccccc1	3%	.	10%	-11%	-4%[1.84 µM]
CCCSc1nnc(NC(=O)c2ccco2)s1	29%	11µM*	?	?	?
Cc1sc(N/N=C/c2cccs2)nc1-c1ccccc1	18%	-19%	?	11µM*	?
CCOC(=O)c1sc(=NC(=O)c2ccco2)n(C)c1C	-12%	14µM*	4%	15µM*	?
CN(C)c1ccc(/C=N/NC(=O)c2ccco2)cc1	0.79µM*	8.9µM*	4.1µM*	2.7µM*	0.56µM*
COc1ccc(O)c(-c2nc(N)nc(N)n2)c1	4µM*	.	15%	?	-1%
COc1ccccc1NC(=O)c1cc2c(=O)n(Cc3cccs3)ccc2nc1C	.	.	.	-4%	.
O=C(O)/C=C\C(=O)Nc1ccc2c(c1)-c1ccccc1C2	.	-6%[9.22 µM]	.	.	.
Clc1ccc(-n2nnc(-c3nccs3)n2)cc1Cl	1.6µM*	.	5.2µM*	1.9µM*	0.89µM*
S=C(NCCc1ccccc1)N1CCN(C2CCCCC2)CC1	0%	7%	0%	-8%	-4%
COc1ccccc1-c1noc(-c2cc(OC)c(OC)c(OC)c2)n1	0%	17%	0%	-20%	-6%
CCC1Oc2ccccc2C(=O)N(CC(=O)c2ccc3c(c2)OCCO3)C1=O (stereo unspecified)	?	.	?	4.8µM*	?
COc1ccc(-c2cc3nc4ccccc4n3c(N)c2C#N)cc1	1.8µM*	.	14%	?	2µM*
CC(C)Cn1cc(NC(=O)N2CCN(c3ccc(F)cc3)CC2)c2ccccc2c1=O	.	.	.	5%	.
CO[C@]1(NC(=O)C(C(=O)O)c2ccc(O)cc2)C(=O)N2C(C(=O)O)=C(CSc3nnnn3C)COC21 (stereo partly specified)	.	1%	.	.	.
COc1cccc(OCc2cc(C(=O)N3CCN(C)C(c4ccccc4)C3)no2)c1 (stereo unspecified)	26%	.	7%	27µM*	?
Cc1noc(C)c1COc1ccccc1C(=O)N1CCN(S(=O)(=O)c2ccccc2F)CC1	1%	.	23µM*	4%	-5%
CCCn1nc(NC(=O)c2cccs2)c2cc3cc(OC)ccc3nc21	5%	22%	19%	11µM*	6%
O=C(NCCc1ccc(Cl)cc1)c1ccc(=O)[nH]c1	3%	.	-1%	-2%	5%
Cc1ccc(SCn2nnc3ccccc3c2=O)c(C)c1	?	16µM*	?	19µM*	2.5µM*
COc1ccc(OCC(=O)Nc2cccc(C(=O)Nc3ccccc3C(=O)O)c2)cc1	1%	13%	0%	24µM*	-2%
O=C1C(Cl)=C(NC(=O)c2ccccc2)C(=O)C(Cl)=C1NC(=O)c1ccccc1	-9%	.	2%	?	-10%
COc1ccc(F)cc1S(=O)(=O)NCCc1sc2nc(-c3ccc(F)cc3)nn2c1C	.	.	.	-11%	.
COc1ccc2c(c1)c1c(c(=O)n(-c3cccc(C)c3)c(=O)n1CC(=O)NCc1ccc(C)cc1)n2C	.	.	.	0%	.
Cc1ccc(N(CC(=O)NCc2ccc(OC(C)C)cc2)S(=O)(=O)N(C)C)cc1	.	.	.	-3%	.
SMILES	NPC1 promoter act	SMN2 splice up	ELG1 genotoxic	FLuc counter	Rab9 promoter act
O=C(N/N=C/c1ccc2c(c1)OCO2)c1cc(-c2ccccc2)nc2ccccc12	1%	-11%[1.84 µM]	0%	11µM*	-3%
COc1ccc(/C=C(/C#N)c2nc(-c3cc4ccccc4oc3=O)cs2)cc1	.	4%	.	0%	.
CCCCN(CC)C(=O)Cn1nc(C)c2c(C)n(-c3ccccc3)nc2c1=O	.	.	.	3%	.
CCc1cccc(NC(=O)CSc2ncc3c(n2)-c2ccc(Cl)cc2N(Cc2ccccc2)S3(=O)=O)c1	.	.	.	-4%	.
CSc1ccccc1NC(=O)Nc1cccc(Cl)c1	11%	19%	1%	24µM*	13%
COc1cccc(NC(=O)c2ccco2)c1	?	10µM*	15µM*	?	?
Cc1cc(N2CCN(C)CC2)nc2ccc(NC(=O)Nc3ccccc3)cc12	.	.	.	4.8µM*	.

Source: PubChem BioAssay (National Center for Advancing Translational Sciences (NCATS))
